# ChEMBL document CHEMBL2218924, “A broad activity screen in support of a chemogenomic map for kinase signalling research and drug discovery” (Biochem J, 2013)
# Key:
# [1] = molecular target: T1, Mitogen-activated protein kinase kinase kinase 7 (Homo sapiens) (UniProt O43318); details: at 1 µM
# T1 sequence (whole entry): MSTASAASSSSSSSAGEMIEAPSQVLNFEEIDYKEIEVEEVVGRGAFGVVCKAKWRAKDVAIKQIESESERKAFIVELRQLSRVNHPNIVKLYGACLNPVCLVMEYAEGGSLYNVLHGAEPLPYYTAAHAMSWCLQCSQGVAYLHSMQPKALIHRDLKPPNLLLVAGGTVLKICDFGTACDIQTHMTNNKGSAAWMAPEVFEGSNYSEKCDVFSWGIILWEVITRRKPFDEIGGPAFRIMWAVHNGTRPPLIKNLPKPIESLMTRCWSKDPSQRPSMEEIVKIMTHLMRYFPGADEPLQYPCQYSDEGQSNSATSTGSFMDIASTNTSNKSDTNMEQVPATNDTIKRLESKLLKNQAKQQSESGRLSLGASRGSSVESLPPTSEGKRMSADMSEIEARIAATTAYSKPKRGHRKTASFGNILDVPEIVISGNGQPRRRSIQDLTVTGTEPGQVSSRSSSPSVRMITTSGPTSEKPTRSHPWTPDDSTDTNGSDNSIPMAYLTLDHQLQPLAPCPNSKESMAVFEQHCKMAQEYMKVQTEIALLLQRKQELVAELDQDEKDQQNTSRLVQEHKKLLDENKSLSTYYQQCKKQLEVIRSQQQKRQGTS
# [2] = molecular target: T1, Mitogen-activated protein kinase kinase kinase 7 (Homo sapiens); details: at 10 µM
# [3] = molecular target: T2, Serine/threonine-protein kinase TAO2 (Homo sapiens) (UniProt Q9UL54); details: at 1 µM
# T2 sequence (whole entry): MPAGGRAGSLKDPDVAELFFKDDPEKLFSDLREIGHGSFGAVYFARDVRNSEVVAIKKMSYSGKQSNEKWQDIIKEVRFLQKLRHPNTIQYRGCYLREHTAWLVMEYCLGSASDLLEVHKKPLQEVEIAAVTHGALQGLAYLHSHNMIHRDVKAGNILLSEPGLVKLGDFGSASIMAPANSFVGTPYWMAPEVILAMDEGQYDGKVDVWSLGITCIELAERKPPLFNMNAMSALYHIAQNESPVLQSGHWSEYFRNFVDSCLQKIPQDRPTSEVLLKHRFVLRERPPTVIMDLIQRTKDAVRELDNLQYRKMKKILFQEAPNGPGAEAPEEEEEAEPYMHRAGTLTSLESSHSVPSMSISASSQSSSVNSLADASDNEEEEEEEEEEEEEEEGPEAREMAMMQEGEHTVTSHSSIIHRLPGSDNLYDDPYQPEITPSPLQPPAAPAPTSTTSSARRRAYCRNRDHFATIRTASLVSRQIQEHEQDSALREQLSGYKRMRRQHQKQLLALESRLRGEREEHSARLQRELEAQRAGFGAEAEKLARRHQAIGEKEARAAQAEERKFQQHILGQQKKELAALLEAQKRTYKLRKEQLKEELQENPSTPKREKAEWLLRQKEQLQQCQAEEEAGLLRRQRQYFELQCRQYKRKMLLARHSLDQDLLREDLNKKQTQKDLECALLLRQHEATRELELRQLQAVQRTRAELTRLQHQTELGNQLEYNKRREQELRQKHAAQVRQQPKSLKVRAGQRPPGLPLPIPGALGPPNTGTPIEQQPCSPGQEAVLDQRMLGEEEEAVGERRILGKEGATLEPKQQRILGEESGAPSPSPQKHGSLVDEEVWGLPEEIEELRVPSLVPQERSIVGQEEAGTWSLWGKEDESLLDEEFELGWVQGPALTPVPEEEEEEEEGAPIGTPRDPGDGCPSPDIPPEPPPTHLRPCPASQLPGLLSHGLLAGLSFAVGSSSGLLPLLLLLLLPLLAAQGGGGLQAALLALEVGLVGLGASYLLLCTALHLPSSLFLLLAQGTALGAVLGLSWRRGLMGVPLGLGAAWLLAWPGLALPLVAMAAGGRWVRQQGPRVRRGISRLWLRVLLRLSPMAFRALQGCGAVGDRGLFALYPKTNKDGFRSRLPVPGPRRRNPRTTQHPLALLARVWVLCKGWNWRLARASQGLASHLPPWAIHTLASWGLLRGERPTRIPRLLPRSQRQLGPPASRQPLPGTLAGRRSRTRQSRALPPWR
# [4] = molecular target: T2, Serine/threonine-protein kinase TAO2 (Homo sapiens); details: at 10 µM
# [5] = molecular target: T3, Serine/threonine-protein kinase TBK1 (Homo sapiens) (UniProt Q9UHD2); details: at 1 µM
# T3 sequence (whole entry): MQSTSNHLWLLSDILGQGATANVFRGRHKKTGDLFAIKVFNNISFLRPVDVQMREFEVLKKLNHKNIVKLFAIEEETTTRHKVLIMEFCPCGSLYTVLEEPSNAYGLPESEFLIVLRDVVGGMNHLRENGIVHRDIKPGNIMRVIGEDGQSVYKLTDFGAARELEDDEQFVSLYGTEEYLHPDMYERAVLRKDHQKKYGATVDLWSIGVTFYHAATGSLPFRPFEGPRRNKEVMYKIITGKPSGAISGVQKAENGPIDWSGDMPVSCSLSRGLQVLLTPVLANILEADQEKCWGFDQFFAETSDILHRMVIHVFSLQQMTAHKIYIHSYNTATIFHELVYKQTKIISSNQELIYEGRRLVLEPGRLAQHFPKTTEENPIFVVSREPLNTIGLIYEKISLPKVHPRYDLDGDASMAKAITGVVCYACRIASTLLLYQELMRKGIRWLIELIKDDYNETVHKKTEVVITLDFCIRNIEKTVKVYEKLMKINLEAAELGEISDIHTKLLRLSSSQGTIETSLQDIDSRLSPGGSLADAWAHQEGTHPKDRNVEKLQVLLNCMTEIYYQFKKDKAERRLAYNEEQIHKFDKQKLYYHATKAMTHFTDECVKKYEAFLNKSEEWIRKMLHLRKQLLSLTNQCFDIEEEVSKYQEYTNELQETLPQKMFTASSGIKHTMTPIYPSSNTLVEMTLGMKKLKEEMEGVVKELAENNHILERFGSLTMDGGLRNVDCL
# [6] = molecular target: T4, Serine/threonine-protein kinase TAO1 (Homo sapiens) (UniProt Q7L7X3); details: at 1 µM
# T4 sequence (whole entry): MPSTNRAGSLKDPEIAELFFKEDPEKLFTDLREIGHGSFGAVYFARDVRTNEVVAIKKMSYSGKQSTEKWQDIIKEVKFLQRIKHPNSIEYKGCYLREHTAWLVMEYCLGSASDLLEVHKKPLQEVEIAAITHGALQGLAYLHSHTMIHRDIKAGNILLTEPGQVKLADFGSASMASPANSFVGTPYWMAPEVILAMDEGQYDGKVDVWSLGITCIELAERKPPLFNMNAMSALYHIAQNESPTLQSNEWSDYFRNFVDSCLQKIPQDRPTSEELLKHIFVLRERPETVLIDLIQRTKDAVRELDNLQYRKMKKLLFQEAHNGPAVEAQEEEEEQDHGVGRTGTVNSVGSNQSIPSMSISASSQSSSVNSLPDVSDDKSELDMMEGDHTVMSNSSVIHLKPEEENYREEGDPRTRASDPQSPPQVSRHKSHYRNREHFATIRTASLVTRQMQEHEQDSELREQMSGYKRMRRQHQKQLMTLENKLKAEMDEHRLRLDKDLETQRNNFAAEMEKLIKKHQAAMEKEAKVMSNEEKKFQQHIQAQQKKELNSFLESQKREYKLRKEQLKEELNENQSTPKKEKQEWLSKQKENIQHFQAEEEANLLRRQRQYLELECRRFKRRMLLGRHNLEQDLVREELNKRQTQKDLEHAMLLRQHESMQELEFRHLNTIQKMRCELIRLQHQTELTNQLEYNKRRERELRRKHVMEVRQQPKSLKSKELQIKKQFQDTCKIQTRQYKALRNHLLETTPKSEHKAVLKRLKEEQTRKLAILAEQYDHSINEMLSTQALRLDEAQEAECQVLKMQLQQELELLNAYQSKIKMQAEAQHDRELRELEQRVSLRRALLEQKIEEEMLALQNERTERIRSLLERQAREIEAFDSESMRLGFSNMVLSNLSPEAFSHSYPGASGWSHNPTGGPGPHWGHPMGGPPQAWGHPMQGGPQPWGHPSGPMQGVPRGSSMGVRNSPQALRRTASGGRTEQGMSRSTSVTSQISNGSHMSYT
# [7] = molecular target: T4, Serine/threonine-protein kinase TAO1 (Homo sapiens); details: at 10 µM
# [8] = molecular target: T5, Serine/threonine-protein kinase TAO3 (Homo sapiens) (UniProt Q9H2K8); details: at 1 µM
# T5 sequence (whole entry): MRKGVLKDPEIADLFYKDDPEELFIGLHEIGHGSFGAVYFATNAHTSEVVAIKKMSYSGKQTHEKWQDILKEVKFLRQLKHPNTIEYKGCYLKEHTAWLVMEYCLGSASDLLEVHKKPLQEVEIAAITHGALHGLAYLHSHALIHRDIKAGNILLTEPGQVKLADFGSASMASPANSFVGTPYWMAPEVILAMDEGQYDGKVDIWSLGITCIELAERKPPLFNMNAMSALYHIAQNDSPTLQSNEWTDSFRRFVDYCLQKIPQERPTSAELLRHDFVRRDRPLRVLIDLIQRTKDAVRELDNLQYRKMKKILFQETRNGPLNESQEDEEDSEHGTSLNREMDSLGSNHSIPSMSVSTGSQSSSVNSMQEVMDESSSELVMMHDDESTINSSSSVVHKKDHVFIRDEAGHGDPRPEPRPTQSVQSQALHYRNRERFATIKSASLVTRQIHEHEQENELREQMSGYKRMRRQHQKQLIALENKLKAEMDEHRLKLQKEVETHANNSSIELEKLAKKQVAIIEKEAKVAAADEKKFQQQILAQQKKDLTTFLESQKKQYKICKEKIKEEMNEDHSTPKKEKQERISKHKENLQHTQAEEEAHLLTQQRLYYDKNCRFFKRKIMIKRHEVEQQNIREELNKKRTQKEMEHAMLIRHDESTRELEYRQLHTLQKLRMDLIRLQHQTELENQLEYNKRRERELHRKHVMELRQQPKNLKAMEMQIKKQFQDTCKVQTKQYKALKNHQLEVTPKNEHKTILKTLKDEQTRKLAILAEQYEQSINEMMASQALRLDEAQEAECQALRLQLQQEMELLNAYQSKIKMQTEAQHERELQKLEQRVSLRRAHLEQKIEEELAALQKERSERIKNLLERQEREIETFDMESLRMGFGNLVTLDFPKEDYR
# [9] = molecular target: T5, Serine/threonine-protein kinase TAO3 (Homo sapiens); details: at 10 µM
# [10] = molecular target: Tyrosine-protein kinase SYK (Homo sapiens) (UniProt P43405); details: at 10 µM
structure (smiles),measurement,setting,value
CC(C)N(CCC(=O)c1ccc2ccccc2c1)Cc1ccccc1,residual activity,[1],87%
same,residual activity,[2],86%
same,residual activity,[3],100%
same,residual activity,[4],88%
same,residual activity,[5],52%
O=C1Cc2c([nH]c3ccc([N+](=O)[O-])cc23)-c2ccccc2N1,residual activity,[6],54%
same,residual activity,[7],30%
same,residual activity,[5],51%
NC(=O)c1ccc(-c2nc(-c3ccc4c(c3)OCCO4)c(-c3ccccn3)[nH]2)cc1,residual activity,[6],96%
same,residual activity,[7],80%
same,residual activity,[3],100%
same,residual activity,[4],93%
same,residual activity,[5],83%
NC(=O)c1cccc(-c2cc(Nc3ccc(OC(F)(F)F)cc3)ncn2)c1,residual activity,[2],95%
same,residual activity,[5],98%
Cc1cc(C)c(/C=C2\C(=O)Nc3ccccc32)[nH]1,residual activity,[1],76%
same,residual activity,[2],71%
same,residual activity,[4],105%
CCOc1nc(NC(=O)Cc2cc(OC)ccc2OC)cc(N)c1C#N,residual activity,[5],79%
COc1cc2nccc(Oc3ccc(NC(=O)Nc4cc(C)on4)c(Cl)c3)c2cc1OC,residual activity,[7],52%
same,residual activity,[3],73%
same,residual activity,[4],43%
same,residual activity,[8],82%
same,residual activity,[9],57%
same,residual activity,[5],82%
N#Cc1c(NC(=O)c2cccc3ccccc23)sc2c1CCCC2,residual activity,[2],93%
same,residual activity,[7],93%
same,residual activity,[4],99%
same,residual activity,[9],88%
same,residual activity,[5],67%
N#C/C(=C\c1ccc(O)c(O)c1)C(=O)NCc1ccccc1,residual activity,[10],71%
same,residual activity,[5],82%
N#C/C(=C1/Nc2ccccc2S1)c1ccnc(NCCc2cccnc2)n1,residual activity,[3],68%
same,residual activity,[4],24%
same,residual activity,[8],84%
same,residual activity,[9],37%
same,residual activity,[5],71%
O=c1cc(N2CCOCC2)oc2c(-c3ccccc3)cccc12,residual activity,[5],68%
COc1cc2c(cc1OC)-c1n[nH]c(Nc3cccc(F)c3)c1C2,residual activity,[10],76%
same,residual activity,[7],61%
same,residual activity,[4],78%
same,residual activity,[5],52%
CC(C)(C)c1nc2c3ccc(F)cc3c3c(=O)[nH]ccc3c2[nH]1,residual activity,[1],44%
same,residual activity,[2],62%
same,residual activity,[6],56%
same,residual activity,[7],24%
same,residual activity,[8],68%
same,residual activity,[9],73%
same,residual activity,[5],15%
O=c1c(-c2ccc(F)cc2)c(-c2ccncc2)[nH]n1-c1ccc(Cl)cc1,residual activity,[10],37%
same,residual activity,[4],77%
same,residual activity,[8],99%
COc1ccc(CNC(=O)Nc2ncc([N+](=O)[O-])s2)cc1,residual activity,[2],79%
same,residual activity,[5],59%
